Measurements taken from PubChem BioAssay (NCI).
Compounds without any hit were thinned out: in the full panel of roughly 79,000, 15% have a hit. Cut-off read from the data, not from the text of the source: active = growth inhibition above about 70%; inactive = the rest.

Key:
[1] = NCI Yeast Anticancer Drug Screen. Data for the rad50 strain (AID 155);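 note: 0% = growth of vehicle-only cultures of the same strain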; conditions: S. cerevisiae rad50 strain growth inhibition; at 50.0 µM; active compounds read high
In short: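 Growth of the mutant yeast was measured after compound exposure and referenced to vehicle-treated cultures.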

[2] = NCI Yeast Anticancer Drug Screen. Data for the mec2-1 strain (AID 157); conditions: S. cerevisiae mec2-1 strain, at 50.0 µM, active compounds read high
In short: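 Vehicle-treated cultures served as reference for growth inhibition of compound-exposed mec2-1 yeast.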

[3] = NCI Yeast Anticancer Drug Screen. Data for the sgs1 mgt1 strain (AID 161);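 note: 0% = growth of cultures given vehicle only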; conditions: S. cerevisiae sgs1 mgt1 strain, at 50.0 µM, active compounds read high
In short: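 Test agents were incubated with a DNA-repair-mutant yeast strain. Growth was then read and compared against vehicle-treated controls.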

[4] = NCI Yeast Anticancer Drug Screen. Data for the cln2 rad14 strain (AID 165);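 note: 0% = growth equal to vehicle treated cultures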; conditions: S. cerevisiae cln2 rad14 strain, at 50.0 µM, active compounds read high
In short: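 Each compound was tested on cln2 rad14 yeast. Inhibition of growth was calculated against vehicle-exposed controls.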

[5] = NCI Yeast Anticancer Drug Screen. Data for the bub3 strain (AID 167); conditions: S. cerevisiae bub3 mutant strain, at 50.0 µM, active compounds read high
In short: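 Whole-cell yeast assay. The mutant strain was incubated with compounds, and growth inhibition was determined by comparison with vehicle-treated cells.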

[6] = NCI Yeast Anticancer Drug Screen. Data for the mlh1 rad18 strain (AID 175); conditions: S. cerevisiae mlh1 rad18 strain growth inhibition; at 50.0 µM; active compounds read high
In short: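 Vehicle-treated cultures served as the reference for growth inhibition in a yeast strain carrying DNA damage repair alterations exposed to each compound.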

Measured: growth inhibition

CC12CCC3C(CC=C4CC(O)CCC43C)C1CCC(=O)N2 (stereo not given)
inactive: [1] 5.2% | [2] -3.55% | [3] -10.2% | [4] 7.95% | [5] -10.2% | [6] -1%

Cc1ccccc1S(=O)(=O)NC1c2ccccc2Oc2ccccc21
inactive: [1] -9.85% | [2] -3.7% | [3] -5.3% | [4] -12.1% | [5] 2.5% | [6] -7.9%

COc1cc2c(c3[nH]cc(C(=O)O)c(=O)c13)NC(=O)CS2
inactive: [1] -47.1% | [2] -87.8% | [3] -16.9% | [4] -32.4% | [5] -2.85% | [6] -29.4%

CCOC(=O)c1cnc2c(ccc3ncccc32)c1OCC
inactive: [1] -12.2% | [2] -23.1% | [3] 7.8% | [4] 17.2% | [5] 10.8% | [6] 12.1%

CC1(C(=O)O)CCCC2(C)C3=CC(=O)CCC3=CCC12 (stereo not given)
inactive: [1] -3.7% | [2] 18.1% | [3] 8.7% | [4] 2.95% | [5] 24.7% | [6] 4.5%

COC(=O)c1ccc(N(C)CC/C(CNc2nc(N)[nH]c(=O)c2[N+](=O)[O-])=N\NC(N)=O)cc1
inactive: [1] 9.35% | [2] 10.6% | [3] -2.4% | [4] 6.25% | [5] -7.55% | [6] -4.15%

O=c1c2ccccc2nc(-c2ccccc2)n1-c1cc(C(F)(F)F)cc(C(F)(F)F)c1
inactive: [1] -20.5% | [2] -23% | [3] 7.85% | [4] 10.8% | [5] 4% | [6] 5.95%

CCN=C1Nc2ccccc2-n2c(nn3nc4ccccc4c23)N1CC
inactive: [1] -13.1% | [2] -26.4% | [3] -42% | [4] -24.3% | [5] -41% | [6] -51.7%

CCCCC(CC)COC(=O)CCl (stereo not given)
inactive: [1] 21.1% | [2] 10.7% | [3] 8.3% | [4] -14.8% | [5] -1.6% | [6] 21.8%

C=C1CC2OC(=O)C(=C)C2C(OC(=O)c2ccccc2)/C=C(\C)CCC1OC(=O)c1ccccc1 (stereo not given)
inactive: [1] -13.7% | [2] -3.25% | [3] -11.2% | [4] -39.3% | [5] -0.85% | [6] -21.4%

NCCCCCCN
inactive: [1] -50.6% | [2] -6.05% | [3] -36.6% | [4] -46.8% | [5] -45.5% | [6] -65%

CCCC(P(c1ccccc1)c1ccccc1)P(=O)(c1ccccc1)c1ccccc1 (stereo not given)
inactive: [1] 62.7% | [2] 39.2% | [3] 39.1% | [4] 24.9% | [5] 59.4% | [6] 29.1%

NS(=O)(=O)c1ccc(NC(=O)/C=C\C(=O)O)cc1
inactive: [1] -15.6% | [2] -27.2% | [3] 17.1% | [4] -1.4% | [5] -4.2% | [6] -9.6%

CC(=O)OCC(OC(C)=O)C(OC(C)=O)C(OC(C)=O)C1OC(=O)C(OC(C)=O)C1OC(C)=O (stereo not given)
inactive: [1] 0.5% | [2] -12% | [3] 3.8% | [4] 2.25% | [5] -0.75% | [6] 9.9%

CSc1ccc2c(c1)Cc1cc(NC(C)=O)ccc1-2
inactive: [1] 8.8% | [2] -9.05% | [3] -4.25% | [4] -12.3% | [5] -11.8% | [6] 1.05%

O=S(=O)(O)c1cc2cc(S(=O)(=O)O)c(O)cc2cc1O
inactive: [1] -20.6% | [2] -7.55% | [3] -1.35% | [4] 3.55% | [5] -0.25% | [6] -7.9%

CS(=O)(=O)OC1CC/C=C\CCC1OS(C)(=O)=O (stereo not given)
inactive: [1] 1.3% | [2] 14.5% | [3] 12.3% | [4] -9.35% | [5] -15.4% | [6] -15.6%

N#Cc1ccccc1NC(=O)C(=O)C(C(=O)c1ccccc1-c1ccccc1)C1OC(=O)c2ccccc21 (stereo not given)
inactive: [1] 24.4% | [2] 5.25% | [3] 11.7% | [4] -43% | [5] 2.25% | [6] 0.95%

Cc1ccc(S(=O)(=O)N/N=C(\C(=O)c2ccccc2)c2ccccc2)cc1
inactive: [1] 45% | [2] 18.2% | [3] 39.4% | [4] 28.1% | [5] 23.6% | [6] 36.6%

O=[N+]([O-])c1ccc(N/N=C(\Cc2ccccc2)c2ccccc2)c([N+](=O)[O-])c1
inactive: [1] 6.8% | [2] 2.25% | [3] 6.2% | [4] -20.3% | [5] -5.75% | [6] 2.3%
